The record followed here is PubChem BioAssay (EPA / NIEHS).

Values joined by “and” are separate entries in the source; they are usually repeats but may differ in a detail not shown here. Equal entries are not always repeated. Inconclusive results are not listed. Where a structure was tested more than once in an assay, its records may differ in their call. Active and inactive are the calls of the source. How the source made its calls: active means hit-call score of the fitted dose curve at least 0.9, where 1 is the maximum; inconclusive means response in the unintended direction; inactive means score below 0.9.

The AC50 is the midpoint of the concentration-response curve, whichever way the signal moves.

Sequence of Cellular tumor antigen p53 (Homo sapiens) (P04637 whole entry, looked up): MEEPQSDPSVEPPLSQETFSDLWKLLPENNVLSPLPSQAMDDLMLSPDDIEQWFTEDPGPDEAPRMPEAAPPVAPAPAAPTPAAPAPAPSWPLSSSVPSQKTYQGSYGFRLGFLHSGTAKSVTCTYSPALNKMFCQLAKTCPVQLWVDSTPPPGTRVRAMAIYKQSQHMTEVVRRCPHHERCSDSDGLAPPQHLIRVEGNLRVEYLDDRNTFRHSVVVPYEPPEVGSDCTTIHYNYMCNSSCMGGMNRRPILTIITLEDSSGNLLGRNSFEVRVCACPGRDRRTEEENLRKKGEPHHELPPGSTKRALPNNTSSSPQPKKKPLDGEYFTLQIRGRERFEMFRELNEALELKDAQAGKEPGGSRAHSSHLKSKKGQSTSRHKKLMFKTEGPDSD

The target in one assay is Cellular tumor antigen p53 (Homo sapiens) (UniProt P04637). Kind of assay: TOX21_p53_BLA_p3_ratio: Tox21 HCT-116 p53 Agonism Beta-lactamase Assay, Ratio, Phase 3 (AID 2283596). The essentials:
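Cells were seeded at 4000/well, rested 5 h at 37C, then dosed with DMSO compound solutions (217-fold dilution) for 16 h. CCF4-AM substrate was loaded for 2 h at room temperature, and the 460/530 nm emission ratio was fitted for gain of signal versus DMSO.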
As for `OC(c1ccc(Cl)cc1)(c1ccc(Cl)cc1)c1cccnc1`, the outcome was inactive.
In the case of `CCCCCCCCCCCCN(C)C`, the outcome was inactive.
As to `CCOC(=O)CC(=O)CCl`, the AC50 is 77.9 µM (active).
Take `CCOP(=S)(OCC)O/N=C(\C#N)c1ccccc1`: the result was inactive.
Same read-out and setting: the value for `O=S1OC[C@@H]2[C@H](CO1)[C@]1(Cl)C(Cl)=C(Cl)[C@@]2(Cl)C1(Cl)Cl` (some centres not stated) was “inactive”; that for `O=[N+]([O-])c1cc([As](=O)(O)O)ccc1O` was “inactive”; that for `Cl[C@H]1OCCO[C@@H]1Cl` was “inactive”.
For `OCCCCO`, the outcome was inactive.
On to `O=c1[nH]c2ccccc2n1C1CCN(CCCC(c2ccc(F)cc2)c2ccc(F)cc2)CC1`, for which the AC50 was 83.6 µM (active) and 43.4 µM (active).
For `CC(C)CC(C)(c1ccc(O)cc1)c1ccc(O)cc1`, the AC50 is 45.2 µM (active) and 86.9 µM (active).
For the compound `CCCCCCCCCCCCCCC(Br)C(=O)O` (configuration not stated), the AC50 is 75.3 µM (active).
Same read-out and setting: the value for `C[CH2][Hg][S]c1ccccc1C(=O)O` was 221 nM (active) and 970 nM (active).
Take `OCC(c1ccc(Cl)cc1)c1ccc(Cl)cc1`: the outcome was inactive.
Same read-out and setting: the value for `O=C1c2ccccc2C(=O)C1C(=O)C(c1ccccc1)c1ccc(Cl)cc1` (configuration not stated) was “inactive”; that for `CCNc1nc(NCC)nc(SC)n1` was “inactive”; that for `CC(C)(C#N)N=NC(C)(C)C#N` was “inactive”.
With `COP(=S)(OC)Oc1cc(Cl)c(I)cc1Cl`, the AC50 was 75.1 µM (active).
As for `CCC[CH2][Sn]([CH2]CCC)([CH2]CCC)[CH2]CCC`, the AC50 is 29.6 µM (active).
Consider `CC(C)=CC1C(C(=O)OCc2cccc(Oc3ccccc3)c2)C1(C)C` (configuration not stated), for which the result was inactive.
As to `O=C(NC(=O)c1c(F)cccc1F)Nc1cc(Cl)c(Oc2ncc(C(F)(F)F)cc2Cl)c(Cl)c1`, the outcome was inactive.
`Clc1cc(C(Cl)(Cl)Cl)cnc1Cl`: the outcome was inactive.
As to `Cc1cc(-c2cc(C)c(N)c(C)c2)cc(C)c1N`, the result was inactive.
On the same count and under the same terms, the same measure for `Brc1ccc(Br)cc1`: “inactive”.
As to `c1ccc2c(c1)Oc1ccccc1O2`, the AC50 is 86.4 µM (active) and the result was inactive.
On to `C=C(C)C(=O)OCC(CC)CCCC` (configuration not stated), for which the result was inactive.
Regarding `O=C(O)COc1ccc(Cl)cc1`, the outcome was inactive.
In the case of `O=c1oc2ccccc2c(O)c1C(CC(O)c1ccc(-c2ccc(Br)cc2)cc1)c1ccccc1` (configuration not stated), the AC50 is 43.4 µM (active) and 22.3 µM (active).

Tested on in another assay: not listed separately
Description: TOX21_p53_BLA_p4_viability: Viability Assessment in the Tox21 HCT-116 p53 Agonism Beta-lactamase Assay, Phase 4 (AID 2283597).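 Further: hits lower the luminescence signal meaning cytotoxicity.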 In short, it runs like this: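 Readout: ATP luminescence (CellTiter-Glo), measured 30 min after reagent addition at RT. The reagent followed a 2 h CCF4-AM incubation, and the cells had been exposed to compound for 16 h at 37C.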
For `OC(c1ccc(Cl)cc1)(c1ccc(Cl)cc1)c1cccnc1`, the AC50 was 60.5 µM (active).
With `CCCCCCCCCCCCN(C)C`, the outcome was inactive.
Still for that read-out and setting: the value for `CCOP(=S)(OCC)O/N=C(\C#N)c1ccccc1` was “inactive”.
The same measure, in the same setting: the same measure for `CCCCOC(=O)COC(=O)c1ccccc1C(=O)OCCCC`: “inactive”.
For `O=S1OC[C@@H]2[C@H](CO1)[C@]1(Cl)C(Cl)=C(Cl)[C@@]2(Cl)C1(Cl)Cl` (some centres not stated), the AC50 was 83.6 µM (active).
For the compound `Cl[C@H]1OCCO[C@@H]1Cl`, the result was inactive.
The same measure, in the same setting: the same measure for `OCCCCO`: “inactive”.
Take `O=c1[nH]c2ccccc2n1C1CCN(CCCC(c2ccc(F)cc2)c2ccc(F)cc2)CC1`: the AC50 is 14.6 µM (active) and 11.3 µM (active).
Same read-out and setting: the same measure for `CC(C)CC(C)(c1ccc(O)cc1)c1ccc(O)cc1`: 18.6 µM (active) and 46.2 µM (active).
Regarding `CC(C)C(C)(N)C#N` (configuration not stated), the compound was classed as inactive.
Same read-out and setting: the value for `CCCCCCCCCCCCCCC(Br)C(=O)O` (configuration not stated) was “inactive”.
Same read-out and setting: the same measure for `O=C(O)c1cc(I)cc(I)c1I`: “inactive”.
Same read-out and setting: the value for `C#CCOC(=O)/C=C(C)/C=C/CC(C)CCCC(C)C` (configuration not stated) was “inactive”; that for `O=C(Cc1ccccc1)OCCc1ccccc1` was “inactive”.
As for `O=S1(=O)OC(c2cc(Br)c(O)c(Br)c2)(c2cc(Br)c(O)c(Br)c2)c2ccccc21`, the AC50 is 52.4 µM (active).
For `C[CH2][Hg][S]c1ccccc1C(=O)O`, the AC50 is 41.7 µM (active) and 5.78 µM (active).
Take `OCC(c1ccc(Cl)cc1)c1ccc(Cl)cc1`: the AC50 was 71.1 µM (active).
Turning to `Cc1cc(Cl)ccc1OC(C)C(=O)O` (configuration not stated), the call was inactive.
`O=C1c2ccccc2C(=O)C1C(=O)C(c1ccccc1)c1ccc(Cl)cc1` (configuration not stated): the AC50 is 37.3 µM (active).
On to `CCNc1nc(NCC)nc(SC)n1`, for which the result was inactive.
`COP(=S)(OC)Oc1cc(Cl)c(I)cc1Cl`: the compound was called inactive.
As to `CCC[CH2][Sn]([CH2]CCC)([CH2]CCC)[CH2]CCC`, the AC50 was 42.2 µM (active).
For `CC(C)=CC1C(C(=O)OCc2cccc(Oc3ccccc3)c2)C1(C)C` (configuration not stated), the call was inactive.
`O=C(NC(=O)c1c(F)cccc1F)Nc1cc(Cl)c(Oc2ncc(C(F)(F)F)cc2Cl)c(Cl)c1`: the AC50 was 4.06 µM (active).
Consider `Cc1cc(-c2cc(C)c(N)c(C)c2)cc(C)c1N`, for which the compound was called inactive.
Still for that read-out and setting: the value for `CCCCN(CCCCO)N=O` was “inactive”.
On the same count and under the same terms, the same measure for `Brc1ccc(Br)cc1`: “inactive”.
The same measure, in the same setting: the same measure for `c1ccc2c(c1)Oc1ccccc1O2`: “inactive”; for `C=C(C)C(=O)OCC(CC)CCCC` (configuration not stated): “inactive”; for `O=C(O)COc1ccc(Cl)cc1`: “inactive”.
Consider `O=c1oc2ccccc2c(O)c1C(CC(O)c1ccc(-c2ccc(Br)cc2)cc1)c1ccccc1` (configuration not stated), for which the AC50 is 10.4 µM (active) and the call was inactive.
Regarding `Clc1ccc(C(Cl)(Cl)Cl)cn1`, the outcome was inactive.

In the next assay the target is Cellular tumor antigen p53 (Homo sapiens) (UniProt P04637). Description: TOX21_p53_BLA_p5_ratio: Tox21 HCT-116 p53 Agonism Beta-lactamase Assay, Ratio, Phase 5 (AID 2283599). The essentials:
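Beta-lactamase reporter ratio (blue 460 nm over green 530 nm, 405 nm excitation) after 2 h CCF4-AM loading, in HCT-116 cells exposed 16 h at 37 C to compounds pinned at 217-fold dilution. Increases relative to DMSO baseline scored.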
On to `OC(c1ccc(Cl)cc1)(c1ccc(Cl)cc1)c1cccnc1`, for which the AC50 was 72.5 µM (active).
Turning to `CCOC(=O)CC(=O)CCl`, the result was inactive.
The same measure, in the same setting: the same measure for `CCOP(=S)(OCC)O/N=C(\C#N)c1ccccc1`: “inactive”.
With `O=S1OC[C@@H]2[C@H](CO1)[C@]1(Cl)C(Cl)=C(Cl)[C@@]2(Cl)C1(Cl)Cl` (some centres not stated), the outcome was inactive.
On the same count and under the same terms, the value for `O=[N+]([O-])c1cc([As](=O)(O)O)ccc1O` was “inactive”; that for `Cl[C@H]1OCCO[C@@H]1Cl` was “inactive”.
Still for that read-out and setting: the value for `Nc1nc(=S)[nH][nH]1` was “inactive”; that for `OCCCCO` was “inactive”.
On to `O=c1[nH]c2ccccc2n1C1CCN(CCCC(c2ccc(F)cc2)c2ccc(F)cc2)CC1`, for which the AC50 was 84.6 µM (active) and 43.2 µM (active).
Same read-out and setting: the same measure for `CC(C)CC(C)(c1ccc(O)cc1)c1ccc(O)cc1`: 84.6 µM (active) and 86.8 µM (active).
As to `O=S1(=O)OC(c2cc(Br)c(O)c(Br)c2)(c2cc(Br)c(O)c(Br)c2)c2ccccc21`, the result was inactive.
Turning to `OCC(c1ccc(Cl)cc1)c1ccc(Cl)cc1`, the AC50 is 86.8 µM (active).
Turning to `Cc1cc(Cl)ccc1OC(C)C(=O)O` (configuration not stated), the result was inactive.
Regarding `CCNc1nc(NCC)nc(SC)n1`, the outcome was inactive.
`CC(C)(C#N)N=NC(C)(C)C#N`: the outcome was inactive.
On to `CCC[CH2][Sn]([CH2]CCC)([CH2]CCC)[CH2]CCC`, for which the AC50 was 44.3 µM (active).
Turning to `Clc1cc(C(Cl)(Cl)Cl)cnc1Cl`, the result was inactive.
Consider `Brc1ccc(Br)cc1`, for which the result was inactive.
`C=C(C)C(=O)OCC(CC)CCCC` (configuration not stated): the result was inactive.
As for `O=c1oc2ccccc2c(O)c1C(CC(O)c1ccc(-c2ccc(Br)cc2)cc1)c1ccccc1` (configuration not stated), the AC50 was 27.2 µM (active) and 14.3 µM (active).
For `Clc1ccc(C(Cl)(Cl)Cl)cn1`, the result was inactive.
